Consider 40 compounds from PubChem BioAssay (Tox21).

SMILES strings stand for the structures. Records with an inconclusive call do not appear. Where a call stands in place of a potency, no number is given. A number with no mark means an inactive call. Activity calls are given as the source filed them. Calls follow the shape of the dose curve; as a rule, active = well fitted activation curve with a large enough effect in the repeat runs; inconclusive = weak or mixed curves; inactive = flat fitted curve, though single readings scatter.
Potency is read from the fitted curve at half-maximal effect.

This assay can be described thus: A CellTox Green Cytotoxicity Assay to monitor cytotoxicity in HepG2 cells - 24 hour (AID 1224878). Also: nearly all actives have a fitted effect of over 45% in size. The following applies: CellTox Green fluorescence; series mostly up to 76.8 µM. From the text:
National Center for Advancing Translational Sciences [NCATS]
NIH Chemical Genomics Center [NCGC]
U.S. Environmental Protection Agency [EPA]
National Institutes of Environmental Health Sciences [NIEHS]
National Toxicology Program [NTP]
Cell-based models are critical for drug discovery. Determining the natural cytotoxic effects resulting from test compounds is an essential research activity. A CellTox Green Cytotoxicity Assay to monitor cytotoxicity in real time of continues cell culture during 40 hours of the compound treatment was used to screen Tox21 10K library compounds in HepG2 cells. CellTox Green Cytotoxicity Assay is a nonlytic, homogeneous, biofluorescent method to measure cytotoxicity in cell culture after experimental manipulation. The assay system uses a proprietary asymmetric cyanine dye that is excluded from viable cells but preferentially stains the dead cell's DNA. […] Viable cells produce no appreciable increases in fluorescence. Therefore, the fluorescence signal produced by the binding interaction with dead cell DNA is proportional to cytotoxicity.
The mixture of HepG2 cell suspension and reagents were dispensed at 600cells/6 ul/well in 1536-well tissue culture treated black solid bottom plates using a Multidrop dispenser. After the assay plates were incubated at a 37 C/5% CO2 incubator for 5 hours, 23 nL of compounds dissolved in DMSO, positive and negative controls was transferred to the assay plate by a pintool work station. The plates were incubated at 37 C for 40 hours. The fluorescence intensity were measured at 0h, 8h, 16h, 24h, 32h and 40h time points using ViewLux plate reader during compound treatment.
Regarding `Cc1cc(S(=O)(=O)O)c(N)cc1Cl`, the Potency entry was “inactive”.

As to `CCCCNCCCC`, the Potency entry was “inactive”.

As for `O=C1N(c2ccccc2)c2ccccc2C1(Cc1ccncc1)Cc1ccncc1`, the Potency result was “inactive”.

On to `C[C@@H]1CN(c2c(F)c(F)c3c(=O)c(C(=O)O)cn(C4CC4)c3c2F)C[C@H](C)N1`, for which the cytotoxicity was -13.2% [at 15.8 µM].

For `CCCCCCn1c(=O)c2c(ncn2C)n(C)c1=O`, the Potency entry was “inactive”.

For `O=C1CCCCCCCCCCC(=O)OCCO1`, the Potency is 21.9 µM (active).

For the compound `OCC(CBr)(CBr)CBr`, the Potency result was “inactive”.

Turning to `C=CC1CO1` (stereo not given), the Potency result was “inactive”.

Consider `CC(=O)N[C@@H](CC(C)C)C(=O)O`, for which the Potency entry is “inactive”.

Consider `CC1=C(O)C(=O)OC1C` (stereo not given), for which the Potency result is “inactive”.

With `CCCCCCCCCC/C=C/C#N`, the Potency entry is “inactive”.

In the case of `COC(=O)/C=C(/C)N`, the Potency result was “inactive”.

`Cc1ccsc1C(=CCCN1CCC[C@@H](C(=O)O)C1)c1sccc1C`: the Potency result is “inactive”.

As for `CC(C)c1ccccc1`, the Potency result was “inactive”.

On to `O=C1CCCCC1C1CCCCC1` (stereo not given), for which the Potency result is “inactive”.

Take `NCCC(O)(P(=O)(O)O)P(=O)(O)O`: the Potency result is “inactive”.

As for `CCOC(=O)C1CC(=O)C(=C(O)C2CC2)C(=O)C1` (stereo not given), the Potency entry was “inactive”.

In the case of `CCOC(=O)c1ccccc1O`, the Potency result is “inactive”.

`Cc1nc(N)nc(N)c1-c1ccc(Cl)c(Cl)c1`: the Potency result was “inactive”.

Regarding `COC(C)CCO` (stereo not given), the Potency entry was “inactive”.

On to `Cc1ccc([N+](=O)[O-])cc1Cl`, for which the Potency result was “inactive”.

Consider `COC(=O)c1ccc2cc(C(=O)OC)ccc2c1`, for which the cytotoxicity was -14.4% [at 15.8 µM].

For `CCCc1c2oc(C(=O)O)cc(=O)c2cc2c(=O)cc(C(=O)O)n(CC)c12`, the Potency entry is “inactive”.

For `CCOC(=O)NCCC[Si](OCC)(OCC)OCC`, the Potency result was “inactive”.

As to `CC1(C)O[C@@H]2C[C@H]3[C@@H]4CCC5=CC(=O)CC[C@]5(C)[C@@]4(F)[C@@H](O)C[C@]3(C)[C@]2(C(=O)CCl)O1`, the Potency result is “inactive”.

On to `CCN(CC)C(=O)N(CC)CC`, for which the Potency entry is “inactive”.

With `COc1ccccc1OCC(O)COC(N)=O` (stereo not given), the Potency entry is “inactive”.

Take `Cc1nc(-c2ccccn2)ncc1C(=O)Nn1cc(C)c2cc(F)ccc21`: the Potency entry is “inactive”.

Turning to `CN(C)CC[C@@H](c1ccc(Cl)cc1)c1ccccn1`, the Potency result was “inactive”.

Take `C=CCc1cc(OC)c(O)c(C(=O)NCCO)c1`: the Potency result was “inactive”.

Regarding `CC(C)C1=CC2=CC[C@@H]3[C@](C)(CCC[C@@]3(C)C(=O)O)[C@H]2CC1`, the Potency entry was “inactive”.

For `CC(=O)OC(C)OC(C)=O`, the Potency entry was “inactive”.

`CC1=CC(=O)CC(C)(C)C1=O`: the Potency result is “inactive”.

With `CC1(C)C(=O)N(Cl)C(=O)N1Br`, the Potency result was “inactive”.

For `CCN(O)CC`, the Potency result was “inactive”.

In the case of `FC(F)(F)C(Cl)(Cl)Cl`, the Potency result was “inactive”.

With `CCCCCCCCOC(=O)CCCCCCCCC(=O)OCCCCCCCC`, the Potency entry was “inactive”.

Regarding `CCC(=O)Nc1ccc(O)cc1`, the Potency result was “inactive”.

For the compound `O=C(Cl)c1cccc([N+](=O)[O-])c1`, the Potency result was “inactive”.

`CCCCCCC`: the Potency entry is “inactive”.
